Source: PubChem BioAssay
SIRT5 block: inhibitors of human sirtuin-5 desuccinylase; Q9NXA8; Purified SirT5, succinyl-peptide AMC, trypsin-coupled fluorescence; inhibition, % at 15 µM; 330,000 compounds, 1.1% hits; in the data active = inhibition above about 15%
ERAP1 HTS inh: blocks human ERAP1 aminopeptidase activity; Q9NZ08; recombinant ERAP1, Leu-AMC fluorescence, 60 min; inhibition, % at 10.7 µM; 340,000 compounds, 0.15% hits;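 active = mean replicate inhibition of at least 30%, or all replicates individually reaching that 30% level; inactive = mean below 30% and not every replicate reaching it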;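 also: 0% = neutral control wells and 100% = L-leucinethiol positive control wells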
Casp6 inh: caspase-6 (human) enzyme inhibition | P55212 | purified caspase-6, Z-VEID-R110 cleavage fluorescence | inhibition, % at 12.5 µM | 350,000 compounds, 0.53% hits | AID 686996;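 active = mean inhibition across replicates at least about 35%, with every replicate also reaching that limit, limit read from the data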;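 also: 0% = median of neutral control wells and 100% = no fluorescence left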
Target sequence (P55212 24-179 limits assumed): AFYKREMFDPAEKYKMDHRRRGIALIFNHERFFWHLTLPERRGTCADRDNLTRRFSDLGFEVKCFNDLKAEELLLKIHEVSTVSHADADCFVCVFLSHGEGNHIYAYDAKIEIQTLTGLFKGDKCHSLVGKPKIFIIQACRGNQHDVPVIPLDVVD
Target sequence (P55212 194-293 limits assumed): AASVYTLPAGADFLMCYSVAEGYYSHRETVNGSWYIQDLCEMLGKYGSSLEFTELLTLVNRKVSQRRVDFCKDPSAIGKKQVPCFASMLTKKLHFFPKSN
INS-1E GSIS act: GLuc luminescence reporter in INS-1E cells, primary screen for activators of glucose-dependent secretion of insulin; INS-1E GLuc reporter insulin secretion, 2-3 h; activation, % at 16.6 µM; 370,000 compounds, 0.61% hits;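 active = lowest replicate activation of at least 40%, so every replicate reaches that level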;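 also: 0% = median of neutral control wells and 100% = median of IBMX positive control wells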
FGF22 binding-1: binders of recombinant human FGF22 by thermal shift; Q9HCT0; SYPRO orange fluorescence; percent of sucrose octasulfate shift, DMSO zero; activity (Tm shift, normalised), % at 9.99 µM; 340,000 compounds, 1.5% hits; AID 651658;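 active = mean Tm shift, scaled 0 neutral to 100 positive control, at about 1.3% or above, every replicate too, limit read from the data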
Target sequence (Q9HCT0 whole entry, looked up): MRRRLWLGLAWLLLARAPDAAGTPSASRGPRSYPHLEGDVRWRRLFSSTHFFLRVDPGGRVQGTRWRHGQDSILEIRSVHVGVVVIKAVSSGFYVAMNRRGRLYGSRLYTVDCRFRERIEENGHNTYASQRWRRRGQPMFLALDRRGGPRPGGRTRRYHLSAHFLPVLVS
FGF22 binding-2: binders of human FGF22 by thermal shift; shares compounds with FGF22 binding-1; recombinant FGF22 thermal shift, SYPRO orange fluorescence; thermal shift activity, °C (ΔTm) at 38 µM; 1,000 compounds, 2% hits; AID 720646;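 active = fitted rise in melting shift crosses a set limit at or below the top valid dose tested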
TSA no protein: counter-screen for FGF22 binders: compound-only thermal shift, no protein; shares compounds with FGF22 binding-1; compound-only SYPRO orange thermal shift counter-screen; AC50, µM (highest dose often 38 µM); 1,000 compounds, 2% hits; AID 743019;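 active = rising signal whose fitted curve reaches the 0.54 level within the top valid dose, showing a melting point, actives reach about 13 µM in these data; inactive = the rest, including activity in the opposite direction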; also: value is where the raw curve crosses a fixed level and not half-maximal
Starred values were filed as active, the others as inactive; i = inactive; · = no result given; ! = not confirmed by another sample; [ ] = another dose, or the depositor's remark. An excerpt weighted towards active compounds, which were near 3.3% of everything screened.

SMILES | SIRT5 block | ERAP1 HTS inh | Casp6 inh | INS-1E GSIS act | FGF22 binding-1 | FGF22 binding-2 | TSA no protein
CC(C)C#Cc1cnc2c(c1)C(=O)N([C@@H](C)CO)C[C@@H](C)[C@@H](CN(C)C(=O)c1cnccn1)O2 | 0 | -7 | 1 | 11 | 1.6* | -0.002[42 µM] | i
C[C@@H]1CN([C@H](C)CO)S(=O)(=O)c2ccc(C3=CCCC3)cc2O[C@@H]1CN(C)C(=O)Nc1ccc2c(c1)OCO2 | 11 | -3 | -1 | -8 | 1.2* | -0.49 | i
O=C(CCN1C(=O)/C(=C\c2ccccc2Cl)SC1=S)Nc1cccnc1 | -3 | -1 | 0 | -4 | 0 | · | ·
C[C@H]1CN([C@@H](C)CO)C(=O)c2cc(NC(=O)CCN3CCOCC3)ccc2O[C@H]1CN(C)C(=O)NC1CCCCC1 | 1 | 0 | 1 | 10 | 3.5* | 0.15[42 µM] | i
O=C(O)c1ccccc1Nc1ccc([N+](=O)[O-])cc1 | 5 | 0 | -5 | -17 | 1.7* | 0.34 | i
O=[N+]([O-])c1ccc2oc(/C=C/c3ccc(O)cc3)nc2c1 | · | -2 | 1 | · | 1.8* | 0.074 | i
Cc1noc(C)c1NC(=O)Nc1ccc2c(c1)C(=O)N([C@H](C)CO)C[C@H](C)[C@@H](CN(C)CC1CC1)OCCCC[C@H](C)O2 | -2 | 1 | 0 | 14 | 0 | · | ·
C[C@H](CO)N1C[C@H](C)[C@@H](CN(C)CC2CC2)Oc2c(NC(=O)c3cnccn3)cccc2C1=O | 10 | 0 | -3 | 10 | 0 | · | ·
COc1ccc(S(=O)(=O)Nc2ccc(NC(C)=O)cc2)cc1OC | · | · | · | -7 | · | · | ·
CC(=O)N(C)C[C@H]1Oc2cc(C#Cc3cccc(F)c3)ccc2S(=O)(=O)N([C@@H](C)CO)C[C@@H]1C | 2 | -1 | 4 | -29 | · | · | ·
Cc1noc(C)c1S(=O)(=O)Nc1ccc2c(c1)CC(=O)N([C@@H](C)CO)C[C@@H](C)[C@@H](CN(C)S(=O)(=O)c1c(C)noc1C)O2 | 0 | -1 | 0 | -3 | 0 | · | ·
O=C(NCC[C@H]1CC[C@@H](NC(=O)C2CCOCC2)[C@H](CO)O1)Nc1ccc(Cl)cc1 | -2 | 2 | -1 | -5 | 1.7* | -0.092[42 µM] | i
Cc1ccccc1NCC(=O)N/N=C\C=C\c1cccc([N+](=O)[O-])c1 | -2 | 3 | 4 | 1 | 1.5* | -0.1 | i
O=C(Nc1ccc2c(c1)OCO2)c1cnn2cccnc12 | -3 | -1 | 0 | 45 | 1.9* | 0.13 | i
CN(CC(=O)Nc1ccccc1Cl)C(=O)COC(=O)c1nc(Cl)ccc1Cl | 0 | -3 | 1 | -2 | 1.6* | 0.041 | i
CO[C@H]1CN(C)C(=O)c2ccc(NC(=O)C3CCC3)cc2OC[C@@H](C)N(CC2CCCCC2)C[C@@H]1C | 9 | -2 | -4 | -39 | 0 | · | ·
CCN1C(=O)C(CC(=O)Nc2ccc(OC)cc2)N(CCc2ccc(OC)cc2)C1=S (centres undefined) | -4 | -1 | 10 | -15 | 1.6* | 0.12 | i
COCC(=O)N1[C@H](C#N)[C@H](c2ccccc2C2=CCCCC2)[C@@H]1CO | -2 | · | · | 1 | · | · | ·
Cc1ccc(S(=O)(=O)N2C[C@]3(O)C[C@@H]4C(=O)N(c5ccccc5)C(=O)[C@@H]4C[C@]3(OC(=O)NCC3CCCCC3)C2)cc1 | 1 | -1 | 0 | -21 | 3.2* | 0.05 | i
O=C(O)C1=CC[C@@H](c2ccc(Cl)cc2)N(S(=O)(=O)c2ccc(Cl)cc2)[C@H]1c1ccc(F)cc1 | 3 | 8 | 8 | 13 | 1 | · | ·
COc1ccc2c3c(n(C)c2c1)[C@@H](CO)N(C(=O)C1CC1)CC31CCN(C(=O)Nc2cccc(F)c2)CC1 | -4 | 0 | -1 | -12 | 0 | · | ·
COc1ccc(NC(=O)Nc2ccc3c(c2)CC(=O)N([C@@H](C)CO)C[C@@H](C)[C@H](CN(C)Cc2ccc(Oc4ccccc4)cc2)O3)cc1 | -3 | 1 | 0 | -5 | 0 | · | ·
COc1cccc(NC(=O)N[C@@H]2CC[C@@H](CC(=O)Nc3ccccc3)O[C@H]2CO)c1 | 1 | 0 | 3 | 0 | 22* | 0.26 | i
CCCCN1CC(COc2ccccc2)OC1=O (centres undefined) | · | · | · | -5 | · | · | ·
C[C@@H]1CN([C@@H](C)CO)C(=O)c2cc(N(C)C)ccc2O[C@H]1CN(C)Cc1ccccc1 | -4 | 1 | 1 | 17 | 0 | · | ·
SMILES | SIRT5 block | ERAP1 HTS inh | Casp6 inh | INS-1E GSIS act | FGF22 binding-1 | FGF22 binding-2 | TSA no protein
CO[C@@H]1CN(C)C(=O)c2cc(NS(C)(=O)=O)ccc2OC[C@@H](C)NC[C@@H]1C | -4 | 2 | 2 | 3 | · | · | ·
Cc1ccc(S(=O)(=O)N[C@H]2C=C[C@@H](CC(=O)NCc3ccc(Cl)c(Cl)c3)O[C@H]2CO)cc1 | -2 | 1 | -1 | -12 | 1.3* | 0.12 | i
O=C(NCC[C@@H]1CC[C@@H](NC(=O)Nc2cc(F)ccc2F)[C@@H](CO)O1)Nc1ccc(F)cc1 | -2 | 0 | -3 | -30 | 1.3* | 0.15 | i
C[C@H](CO)N1C[C@H](C)[C@@H](CN(C)C(=O)Nc2ccc(F)cc2)Oc2ccc(N(C)C)cc2CC1=O | 1 | 0 | -2 | -3 | -1 | · | ·
CCCN(C)C[C@H]1OCc2cnnn2CCCC(=O)N([C@H](C)CO)C[C@H]1C | 0 | 0 | 0 | 0 | 0 | · | ·
O=C(C[C@H]1CC[C@@H]2[C@H](COC[C@H](O)CN2Cc2cc(F)ccc2F)O1)NCc1ccc(F)cc1 | -2 | 0 | -2 | -1 | 2.6* | 0.16[42 µM] | i
C/C=C/c1ccc2c(c1)O[C@@H](CN(C)C(=O)Nc1ccc(F)cc1)[C@@H](C)CN([C@H](C)CO)S2(=O)=O | -4 | -4 | -1 | -41 | · | -0.092 | i
COc1ccc(N2CCN(CCOc3ccc4c(C)cc(=O)oc4c3)CC2)cc1 | -2 | -1 | 0 | · | 2.2* | · | i
COc1ccccc1C#Cc1cnc2c(c1)C(=O)N([C@H](C)CO)C[C@H](C)[C@@H](CN(C)C(=O)c1ccc3c(c1)OCO3)O2 | 11 | 4 | 1 | -17 | 0 | · | ·
COCC(=O)N1C[C@@H]2[C@H](c3ccccc31)[C@H](CO)N2C(=O)c1ccccc1F | 3 | 1 | 1 | 9 | 1.7* | -0.17[42 µM] | i
CCCc1c(-c2ccc(OC)cc2)ncn1CCc1ccccc1OC | 1 | 1 | 4 | -37 | 0 | · | ·
Cc1ccc(-c2ccc(/C=C3/NC(=O)NC3=O)o2)cc1[N+](=O)[O-] | 1 | -1 | -3 | -59 | 0 | · | ·
CCCNC(=O)Nc1ccc2c(c1)C(=O)N(C)C[C@@H](OC)[C@H](C)CN[C@@H](C)CO2 | 1 | -6 | 1 | 9 | 0 | · | ·
